Consider 37 compounds from ChEMBL document CHEMBL4513149, “CO-ADD screening of MMV (CH) - MMV compounds” (2021).

SMILES strings stand for the structures. Results with a measured potency or affinity are listed apart.

Broadly, the Inhibition is the relative decrease from the control value, in per cent.

The subject of one experiment is Staphylococcus aureus. The conditions noted are these: Concentration 20 uM; ASSAY_TEST Inhibition of Bacterial Growth; detection method Absorption (OD600); MEDIA CAMHB; plate type 384well; NBS; CORNING #3640; time 18 hr.
For another experiment, the system named is Escherichia coli. The conditions noted are these: Concentration 20 uM; ASSAY_TEST Inhibition of Bacterial Growth; detection method Absorption (OD600); MEDIA CAMHB; plate type 384well; NBS; CORNING #3640; time 18 hr.

For `Cc1ncc(-c2ccnc(Nc3ccc(S(C)(=O)=O)cc3)n2)n1C(C)C` [AZD-5438], the values for the Inhibition in the experiment with Staphylococcus aureus and in the experiment with Escherichia coli were 28.03% and 5.82%, respectively.

Turning to `CS(=O)(=O)c1ccc(C(=O)N(CC2CCCO2)c2nc3ccccc3s2)cc1[N+](=O)[O-]` (centres undefined), the Inhibition with Staphylococcus aureus is 17.15%; in the experiment with Escherichia coli, 7.54%.

`CCC(Sc1nc2ccccc2o1)C(=O)Nc1nccs1` (centres undefined): the Inhibition in the experiment with Staphylococcus aureus is listed as 18.2%; in the experiment with Escherichia coli it was 11.9%.

`COc1ccc2nc(C)cc(OCC(=O)Nc3ccccc3OC)c2c1`: the Inhibition worked out at 18.5% with Staphylococcus aureus and 13.22% in the experiment with Escherichia coli.

On to `O=C(NCCc1ccccc1)c1cc(-c2cccnc2)cnc1NCC1CC1`, for which the Inhibition was determined as 6.31% with Staphylococcus aureus and 1.84% with Escherichia coli.

For `COc1cccn2c(C(=O)N3CCCCC3)c(C(F)(F)F)nc12`, the Inhibition is given as 18.98% in the experiment with Staphylococcus aureus and -2.18% in the experiment with Escherichia coli.

Consider `O=C(NCc1ccco1)N1CCN(Cc2ccc(Cl)s2)CC1`, for which the Inhibition in the experiment with Staphylococcus aureus was 6.8%; with Escherichia coli it was -3.38%.

Regarding `COc1ccc(-c2nc(-c3cccc(NC(=O)Cc4ccc(F)cc4)c3)no2)cc1OC`, the Inhibition in the experiment with Staphylococcus aureus was found to be 22.17%; in the experiment with Escherichia coli, 8.52%.

On to `CNc1nnc(Sc2cnn(-c3ccccc3)c(=O)c2Cl)s1`, for which the figures for the Inhibition in the experiment on Staphylococcus aureus and in the experiment with Escherichia coli were 17.43% and -7.26%, respectively.

With `O=C(NCCc1c[nH]c2ccccc12)c1cc2ccccc2oc1=O`, the Inhibition in the experiment with Staphylococcus aureus was determined as 13.99%; in the experiment on Escherichia coli, 9.41%.

Take `O=C(NCc1cc(Cl)cc(Cl)c1)c1c(C(F)(F)F)nc2ccccn12`: the results for the Inhibition in the experiment on Staphylococcus aureus and in the experiment on Escherichia coli were 22.39% and 10.43%, respectively.

Turning to `CNC(=O)CNc1nc(-c2ccccn2)nc2scc(-c3ccccc3)c12`, the figures for the Inhibition in the experiment on Staphylococcus aureus and with Escherichia coli were 11.27% and 6.67%, respectively.

`COc1cncc(-c2cncc(N3CCN(c4ccncc4)CC3)n2)c1`: the Inhibition worked out at 18.85% in the experiment on Staphylococcus aureus and 13.61% in the experiment on Escherichia coli.

For `O=C(Nc1nnc(S)s1)c1cc(Br)ccc1Cl`, the Inhibition in the experiment with Staphylococcus aureus is given as 0.16%; in the experiment with Escherichia coli it was 4.27%.

As to `N#Cc1ccc(-c2cnc(N)c(-c3ccc(C(N)=O)cc3)n2)cc1`, the Inhibition in the experiment with Staphylococcus aureus is given as 16.7%; in the experiment on Escherichia coli it was 7.7%.

With `c1ccc(Oc2ccc(-c3cc(N4CCOCC4)[nH]n3)cc2)cc1`, the Inhibition came to 17.8% in the experiment with Staphylococcus aureus and 4.28% in the experiment on Escherichia coli.

Regarding `c1ccc(Oc2ccc(-c3cc(CN4CCOCC4)[nH]n3)cc2)cc1`, the Inhibition in the experiment with Staphylococcus aureus is 15.12%; with Escherichia coli it was 2.47%.

As for `CCCCS(=O)(=O)Nc1ccc2cnn(C)c2c1`, the Inhibition is on record as 17.72% with Staphylococcus aureus and 10.93% in the experiment on Escherichia coli.

Consider `CC(=O)O.CC(=O)O.Nc1ncnc2c1ncn2[C@@H]1O[C@H](COS(=O)(=O)NC(=O)c2ccccc2O)[C@@H](O)[C@H]1O`, for which the Inhibition was found to be 15.68% in the experiment on Staphylococcus aureus and 5.07% in the experiment on Escherichia coli.

For the compound `CCc1ccc([C@@H]2C[C@H](C(F)(F)F)n3ncc(C(=O)NCc4ccc(OC)cc4)c3N2)cc1`, the values for the Inhibition in the experiment with Staphylococcus aureus and with Escherichia coli were 5.55% and -1.62%, respectively.

Regarding `Cn1ncc2c(N3CCOCC3)nc(NCCc3c[nH]c4ccccc34)nc21` [TDR79432], the Inhibition is recorded as 12.92% with Staphylococcus aureus and -1.67% in the experiment on Escherichia coli.

Take `O=C(C1CCCCC1)N1CC(=O)N2CCc3ccccc3C2C1` (centres undefined) [PRAZIQUANTEL]: the Inhibition in the experiment on Staphylococcus aureus was 18.11%; in the experiment on Escherichia coli it was 6.83%.

For `COc1ccc(C2=NN(C3CCCCCC3)C(=O)C2(C)C)cc1OCCCCOc1ccc(-c2nn[nH]n2)cc1`, the Inhibition is 39.77% with Staphylococcus aureus and -0.89% in the experiment on Escherichia coli.

With `CCOc1ccccc1C(=O)Nc1cccc(-c2nc3ncccn3c2C)c1`, the values for the Inhibition with Staphylococcus aureus and with Escherichia coli were 2.54% and 10.22%, respectively.

As for `COc1ccc(N(CCc2cccc(C)n2)C(=O)C2CCCCC2)cc1`, the Inhibition in the experiment on Staphylococcus aureus is reported as 4%; with Escherichia coli, 3.67%.

As to `O=C(c1ccc(NCCO)cc1)C1C[C@H]1c1ccc(Cl)cc1` (some centres undefined), the Inhibition in the experiment with Staphylococcus aureus is given as 8.07%; in the experiment with Escherichia coli, -0.72%.

With `COc1cccc2c(C)nc(N=C(N)N)nc12.O=C(O)C(F)(F)F.O=C(O)C(F)(F)F`, the figures for the Inhibition with Staphylococcus aureus and in the experiment with Escherichia coli were 15.44% and 7.95%, respectively.

Consider `Nc1ncc(Br)cc1-c1nc2cc(Cl)cnc2[nH]1`, for which the Inhibition stood at 26.53% in the experiment on Staphylococcus aureus and 12.85% in the experiment on Escherichia coli.

For the compound `COc1ccc(OC(C)C(=O)Nc2ccc(Cl)cc2C)cc1` (centres undefined), the results for the Inhibition with Staphylococcus aureus and with Escherichia coli were 11.95% and 5.14%, respectively.

As to `Cc1cc(C(=O)Nc2ccc(-c3ccccc3)cc2)no1`, the Inhibition with Staphylococcus aureus worked out at 16.2%; with Escherichia coli, 12.13%.

Consider `Cc1noc(C)c1C(=O)N1CCCC(c2[nH]c3c(C)cccc3c2-c2ccncc2)C1` (centres undefined), for which the Inhibition in the experiment on Staphylococcus aureus is 19.72%; in the experiment with Escherichia coli, 12.41%.

As for `Cc1cc(Cl)ccc1NC(=O)CCc1ccc(S(=O)(=O)NCC(C)C)cc1`, the Inhibition with Staphylococcus aureus was found to be 6.84%; in the experiment with Escherichia coli, 9.61%.

Turning to `COc1cc2ncnc(NC3CCN(Cc4ccccc4)CC3)c2cc1OC`, the values for the Inhibition in the experiment with Staphylococcus aureus and with Escherichia coli were 7.78% and -0.93%, respectively.

Take `C[C@H](C(N)=O)N1CCCC[C@H]1c1ccc(OCc2cccc(F)c2)cc1`: the Inhibition with Staphylococcus aureus is 21.57%; with Escherichia coli, 11.68%.

With `CC(C)c1ncc(-c2ccncc2)c([C@H]2CC[C@H](CNC(=O)c3cccnc3)CC2)n1`, the Inhibition with Staphylococcus aureus is 19.09%; with Escherichia coli, 13.72%.

In the case of `CCC(=O)Nc1ccccc1C(=O)Nc1ccccn1`, the Inhibition came to 18.51% with Staphylococcus aureus and 10.48% with Escherichia coli.

Take `Cc1ccc(-c2cc(C(=O)Nc3cccnc3)c3cc(Br)ccc3n2)cc1`: the values for the Inhibition with Staphylococcus aureus and in the experiment with Escherichia coli were 16.17% and 9.4%, respectively.
